The panel holds about 79,000 compounds, 15% with a hit somewhere; the sample as a whole holds those more often. Active and inactive are the calls of the source. Rule as the data show it: active = growth inhibition above about 70%; inactive = the rest.
Columns and labels:
[1] = NCI Yeast Anticancer Drug Screen. Data for the rad52 strain (AID 147);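 also: 0% = growth of vehicle-treated control cultures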; conditions: S. cerevisiae rad52 mutant growth inhibition, active compounds read high
Summary of the method: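 The repair-mutant yeast strain was incubated with compounds, then growth was read and inhibition derived relative to vehicle.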

[2] = NCI Yeast Anticancer Drug Screen. Data for the wt1 strain (AID 149);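 also: 0% = growth of vehicle-treated wt1 cultures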; conditions: S. cerevisiae wt1 strain (SPY 50644) growth inhibition, active compounds read high
Summary of the method: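 Each compound is tested on wt1 yeast and the loss of growth versus vehicle gives the inhibition value.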

[3] = NCI Yeast Anticancer Drug Screen. Data for the rad50EPP+ strain (AID 151);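 also: 0% = growth of vehicle-treated control cultures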; conditions: S. cerevisiae rad50 mutant strain, active compounds read high
Summary of the method: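 Vehicle-normalised growth inhibition; rad50EPP+ yeast strain, altered in DNA damage repair, compound-treated.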

[4] = NCI Yeast Anticancer Drug Screen. Data for the mgt1 strain (AID 153); conditions: S. cerevisiae mgt1 mutant growth inhibition, active compounds read high
Summary of the method: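 Vehicle-normalized growth inhibition is determined in mgt1 yeast, a strain selected for a defined alteration in DNA repair or cell cycle control.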

[5] = NCI Yeast Anticancer Drug Screen. Data for the rad50 strain (AID 155);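 also: 0% = growth of vehicle-only cultures of the same strain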; conditions: S. cerevisiae rad50 strain growth inhibition, active compounds read high
Summary of the method: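 Vehicle-treated cultures provide the reference for the growth inhibition reported for compound-exposed, repair-deficient yeast.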

[6] = NCI Yeast Anticancer Drug Screen. Data for the mec2-1 strain (AID 157); conditions: S. cerevisiae mec2-1 strain, active compounds read high
Summary of the method: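 Mutant yeast (mec2-1) grown with compound; growth inhibition relative to vehicle control reported.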

[7] = NCI Yeast Anticancer Drug Screen. Data for the rad14 strain (AID 159);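 also: 0% = growth of vehicle-treated control cultures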; conditions: S. cerevisiae rad14 strain growth inhibition, active compounds read high
Summary of the method: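 Inhibition of growth is reported for a repair-deficient yeast mutant following compound treatment, calculated relative to cultures that received vehicle.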

[8] = NCI Yeast Anticancer Drug Screen. Data for the sgs1 mgt1 strain (AID 161);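 also: 0% = growth of cultures given vehicle only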; conditions: S. cerevisiae sgs1 mgt1 strain, active compounds read high
Summary of the method: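 This yeast growth screen uses a strain with defined DNA-repair lesions; compound-treated growth is compared with vehicle-treated growth.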

[9] = NCI Yeast Anticancer Drug Screen. Data for the CLN2oe strain (AID 163);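 also: 0% = growth of vehicle-only control cultures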; conditions: S. cerevisiae CLN2oe strain, active compounds read high
Summary of the method: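 Compounds are applied to yeast harbouring a defined cell-cycle control change; reduced growth compared with vehicle-treated controls gives the value.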

[10] = NCI Yeast Anticancer Drug Screen. Data for the cln2 rad14 strain (AID 165);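 also: 0% = growth equal to vehicle treated cultures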; conditions: S. cerevisiae cln2 rad14 strain, active compounds read high
Summary of the method: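 Readout is yeast growth inhibition versus vehicle-treated controls, using a strain with cln2 and rad14 alterations exposed to compound.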

[11] = NCI Yeast Anticancer Drug Screen. Data for the wt2 strain (AID 169); conditions: S. cerevisiae wt2 strain growth inhibition, active compounds read high
Summary of the method: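 Against vehicle-treated controls, the growth of yeast exposed to each compound was compared, and the inhibition was recorded.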

[12] = NCI Yeast Anticancer Drug Screen. Data for the mlh1 strain (AID 171);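 also: 0% = growth of vehicle-treated control cultures of the same strain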; conditions: S. cerevisiae mlh1 strain growth inhibition, active compounds read high
Summary of the method: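 Measured: yeast growth. Reference: vehicle-treated controls. Organism: strain with a defined alteration affecting DNA damage repair or cell cycle control, treated with compound.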

[13] = NCI Yeast Anticancer Drug Screen. Data for the sgs1 strain (AID 173);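 also: 0% = growth of vehicle-only control cultures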; conditions: S. cerevisiae sgs1 mutant, active compounds read high
Summary of the method: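 Each compound was added to cultures of the altered yeast strain. Growth was recorded, and inhibition was derived by comparison with vehicle controls.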

[14] = NCI Yeast Anticancer Drug Screen. Data for the mlh1 rad18 strain (AID 175); conditions: S. cerevisiae mlh1 rad18 strain growth inhibition, active compounds read high
Summary of the method: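 Genetically defined yeast (DNA repair-deficient) exposed to compounds; growth inhibition determined relative to vehicle.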

[15] = NCI Yeast Anticancer Drug Screen. Data for the bub3 strain (AID 167); conditions: S. cerevisiae bub3 mutant strain, active compounds read high
Summary of the method: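 Mutant yeast screening strain plus compound; vehicle-treated cultures serve as the 0% inhibition reference.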

[16] = NCI Yeast Anticancer Drug Screen. Data for the rad18 strain (AID 177); conditions: S. cerevisiae rad18 mutant growth inhibition, active compounds read high
Summary of the method: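 Vehicle-treated cultures served as the baseline for scoring compound-induced growth inhibition in DNA-repair-mutant yeast.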

[17] = at 5.0 µM (retest, dose inferred, filed as 0.5)
[18] = at 50.0 µM (retest, dose inferred, filed as 5.0)

Measured: growth inhibition

CC[C@@]1(O)C(=O)OCc2c1cc1n(c2=O)Cc2cc3c(CN(C)C)c(O)ccc3nc2-1
active: [1]; at 100.0 µM 87% | [5]; at 33.0 µM 79% | [5]; [18] 85% | [5]; at 50.0 µM 80.7% | [5]; at 100.0 µM 92%
inactive: [1]; at 1.2 µM 5% | [1]; at 3.7 µM 13% | [1]; at 11.0 µM 41% | [1]; at 33.0 µM 68% | [2]; at 1.2 µM -1% | [2]; at 3.7 µM -1% | [2]; at 11.0 µM -2% | [2]; at 33.0 µM -2% | [2]; at 100.0 µM -6% | [3]; at 1.2 µM 30% | [3]; at 3.7 µM 29% | [3]; at 11.0 µM 22% | [3]; at 33.0 µM 23% | [3]; at 100.0 µM 30% | [4]; at 1.2 µM 11% | [4]; at 3.7 µM 2% | [4]; at 11.0 µM 3% | [4]; at 33.0 µM 11% | [4]; at 100.0 µM 18% | [5]; at 1.2 µM 6% | [5]; at 3.7 µM 18% | [5]; [17] 21% | [5]; at 11.0 µM 40% | [6]; at 1.2 µM -2% | [6]; at 3.7 µM -2% | [6]; [17] -3% | [6]; at 11.0 µM -1% | [6]; at 33.0 µM 2% | [6]; [18] -1% | [6]; at 50.0 µM 12.4% | [6]; at 100.0 µM 10% | [7]; at 1.2 µM -1% | [7]; at 3.7 µM -4% | [7]; at 11.0 µM -2% | [7]; at 33.0 µM -6% | [7]; at 100.0 µM -4% | [8]; [17] -3% | [8]; [18] -3% | [8]; at 50.0 µM 4.5% | [9]; at 1.2 µM -2% | [9]; at 3.7 µM -4% | [9]; at 11.0 µM -6% | [9]; at 33.0 µM -13% | [9]; at 100.0 µM -1% | [10]; [17] -3% | [10]; [18] -12% | [10]; at 50.0 µM -5.5% | [11]; at 1.2 µM -1% | [11]; at 3.7 µM 7% | [11]; at 11.0 µM -3% | [11]; at 33.0 µM -2% | [11]; at 100.0 µM -12% | [12]; at 1.2 µM 0% | [12]; at 3.7 µM -4% | [12]; at 11.0 µM -3% | [12]; at 33.0 µM 0% | [12]; at 100.0 µM 0% | [13]; at 1.2 µM -3% | [13]; at 3.7 µM 0% | [13]; at 11.0 µM 0% | [13]; at 33.0 µM 6% | [13]; at 100.0 µM 5% | [14]; [17] 0% | [14]; [18] 3% | [14]; at 50.0 µM 12.2%

Cc1cc2c(cc1C(=O)CCC(=O)O)CC1(C2)Cc2cc(C)c(C(=O)CCC(=O)O)cc2C1
inactive: [1]; at 1.2 µM 3% | [1]; at 3.7 µM 6% | [1]; at 11.0 µM 11% | [1]; at 33.0 µM 25% | [1]; at 100.0 µM 47% | [2]; at 1.2 µM 3% | [2]; at 3.7 µM 4% | [2]; at 11.0 µM 12% | [2]; at 33.0 µM 21% | [2]; at 100.0 µM 35% | [3]; at 1.2 µM 1% | [3]; at 3.7 µM 0% | [3]; at 11.0 µM 8% | [3]; at 33.0 µM 15% | [3]; at 100.0 µM 30% | [4]; at 1.2 µM 2% | [4]; at 3.7 µM 6% | [4]; at 11.0 µM 12% | [4]; at 33.0 µM 36% | [4]; at 100.0 µM 42% | [5]; at 1.2 µM 3% | [5]; at 3.7 µM 2% | [5]; [17] 13% | [5]; at 11.0 µM 9% | [5]; at 33.0 µM 21% | [5]; [18] 36% | [5]; at 50.0 µM 56.5% | [5]; at 100.0 µM 42% | [6]; at 1.2 µM -2% | [6]; at 3.7 µM 1% | [6]; [17] -4% | [6]; at 11.0 µM 12% | [6]; at 33.0 µM 26% | [6]; [18] 14% | [6]; at 50.0 µM 31.5% | [6]; at 100.0 µM 56% | [7]; at 1.2 µM -1% | [7]; at 3.7 µM 2% | [7]; at 11.0 µM 8% | [7]; at 33.0 µM 22% | [7]; at 100.0 µM 44% | [8]; [17] -4% | [8]; [18] 29% | [8]; at 50.0 µM 49.9% | [10]; [17] 16% | [10]; [18] 47% | [10]; at 50.0 µM 38.4% | [15]; at 1.2 µM -4% | [15]; at 3.7 µM 0% | [15]; [17] 13% | [15]; at 11.0 µM 9% | [15]; at 33.0 µM 17% | [15]; [18] 62% | [15]; at 50.0 µM 54.8% | [15]; at 100.0 µM 54% | [11]; at 1.2 µM 0% | [11]; at 3.7 µM 2% | [11]; at 11.0 µM 10% | [11]; at 33.0 µM 26% | [11]; at 100.0 µM 46% | [12]; at 1.2 µM 5% | [12]; at 3.7 µM 5% | [12]; at 11.0 µM 14% | [12]; at 33.0 µM 27% | [12]; at 100.0 µM 50% | [14]; [17] -1% | [14]; at 50.0 µM 67.8% | [16]; at 1.2 µM 1% | [16]; at 3.7 µM 1% | [16]; at 11.0 µM -3% | [16]; at 33.0 µM 22% | [16]; at 100.0 µM 63%
active: [14]; [18] 70%
